# Inconclusive results are not listed. The source made the active and inactive calls. Unless noted, the call rests on the fitted dose curve; in most records, active means well fitted curve in either direction with a large enough effect (not every such curve was filed as active); inconclusive means small, poorly fitted or top-dose-only effect, or another doubt; inactive means flat fitted curve, though single readings scatter.
# Experiments:
# [1] = target: Lysosomal acid glucosylceramidase (Homo sapiens) (UniProt P04062); experiment: Glucocerebrosidase-p2 (AID 348; in the data active means potency below about 10 µM; further: potency means the concentration at half of the fitted maximal effect); settings: purified GBA, blue fluorogenic substrate, 40 min
# Lysosomal acid glucosylceramidase (Homo sapiens), sequence (P04062 whole entry, looked up): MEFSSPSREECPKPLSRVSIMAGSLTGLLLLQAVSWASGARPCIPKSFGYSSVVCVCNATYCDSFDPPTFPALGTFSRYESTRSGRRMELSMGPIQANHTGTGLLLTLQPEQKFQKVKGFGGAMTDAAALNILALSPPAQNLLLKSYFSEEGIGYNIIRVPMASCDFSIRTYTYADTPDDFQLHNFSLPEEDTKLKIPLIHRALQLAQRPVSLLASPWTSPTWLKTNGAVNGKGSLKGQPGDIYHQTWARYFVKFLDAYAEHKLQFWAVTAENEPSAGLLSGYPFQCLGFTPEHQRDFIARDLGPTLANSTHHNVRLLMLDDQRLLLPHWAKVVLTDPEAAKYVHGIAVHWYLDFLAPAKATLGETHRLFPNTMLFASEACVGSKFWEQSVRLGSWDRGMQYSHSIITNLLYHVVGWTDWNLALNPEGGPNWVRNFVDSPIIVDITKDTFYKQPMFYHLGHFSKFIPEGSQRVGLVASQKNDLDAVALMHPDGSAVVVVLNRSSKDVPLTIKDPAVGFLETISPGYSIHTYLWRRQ
# In short: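 Compounds titrated from 0.6 nM upwards against 0.2 nM enzyme in pH 5.9 citric acid/KH2PO4, taurocholate, tween-20; blue fluorogenic substrate 80 uM, 40 min room temperature, stopped and read Ex 365/Em 440 for AC50.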
# [2] = AP1 Signaling Pathway (AID 357); settings: ME-180 AP-1-bla reporter, EGF-induced, beta-lactamase ratio, 5 h; at 7.69 µM (top of the series) unless noted;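 further: ME-180 reporter cells stimulated with EGF at its EC50 level; on the % scale 0 is the no-effect control and ±100 the full control effect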
# In short: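 In this screen, ME-180 cells in Opti-MEM with 0.5% dialyzed FBS received EC50 EGF and compound titrations for 5 h. AP-1 reporter beta-lactamase was detected via CCF4 ratio, giving AC50 for positive and negative modulators.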
# [3] = target: Cytochrome P450 1A2 (Homo sapiens) (UniProt P05177); experiment: p450-cyp1a2 (AID 410; calls by dose curve; further: potency means the concentration at half of the fitted maximal effect); settings: recombinant CYP1A2, luciferin-ME demethylation, luminescence; series mostly up to 57 µM
# Cytochrome P450 1A2 (Homo sapiens), sequence (P05177 whole entry, looked up): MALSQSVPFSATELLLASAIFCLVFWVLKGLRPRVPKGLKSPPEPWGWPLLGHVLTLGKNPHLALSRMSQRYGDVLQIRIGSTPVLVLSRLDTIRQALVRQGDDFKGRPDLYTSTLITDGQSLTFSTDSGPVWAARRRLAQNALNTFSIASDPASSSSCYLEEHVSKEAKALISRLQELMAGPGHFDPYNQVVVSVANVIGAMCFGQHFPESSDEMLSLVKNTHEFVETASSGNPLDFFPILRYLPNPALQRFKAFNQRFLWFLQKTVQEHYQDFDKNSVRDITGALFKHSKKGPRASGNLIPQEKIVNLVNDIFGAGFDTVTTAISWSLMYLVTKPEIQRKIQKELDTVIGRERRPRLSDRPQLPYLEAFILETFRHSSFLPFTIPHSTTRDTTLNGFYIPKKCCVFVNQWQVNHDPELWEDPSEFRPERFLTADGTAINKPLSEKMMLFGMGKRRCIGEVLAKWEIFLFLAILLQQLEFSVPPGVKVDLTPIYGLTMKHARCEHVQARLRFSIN
# In short: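 Human CYP1A2 (20nM) demethylated Luciferin-ME at its Km (100uM) in 100mM KPO4. After 10 min compound preincubation, NADPH regeneration ran the reaction 60 min at room temperature. Luciferin was read by luminescence, normalized to 57 uM furafylline.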
# [4] = NFAT Signaling Pathway (AID 444); settings: Jurkat NFAT-bla M1, carbachol, beta-lactamase ratio, 5 h; at 7.69 µM (top of the series) unless noted;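 further: carbachol stimulus at about its EC50 of 1 µM final; on the % scale 0 is the no-effect control and ±100 the full control effect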
# In short: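 Jurkat cells with NFAT-driven β-lactamase reporter and co-expressed M1 receptor, stimulated with carbachol (final 1 uM, ~EC50), compound titration, 5 h at 37 °C. CCF4 loaded 1 h at RT; 460/530 nm ratio gave %activity and AC50.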
# [5] = Stat Signaling Pathway (AID 446); settings: ME-180 (cervical carcinoma) SIE beta-lactamase reporter, IL-6 stimulated, 5 h; at 7.69 µM (top of the series) unless noted;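 further: ME-180 cervical cancer cells given 40 pM IL-6 alongside compound; SIE-controlled beta-lactamase reporter measured as 460/530 nm FRET emission ratio; on the % scale 0 is the no-effect control and ±100 the full control effect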
# In short: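 IL-6/STAT signaling read in ME-180 cells via an SIE beta-lactamase reporter. Stimulus was 40 pM IL-6 (its AC50) for 5 hrs, so both activation and inhibition register.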
# [6] = target: Glucocorticoid receptor (Homo sapiens) (UniProt P04150); experiment: GR-GFP Redistribution (AID 450;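 active means compounds whose dose series gives a full or clear partial fitted curve of increased nuclear translocation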; further: potency means the concentration at half of the fitted maximal effect); settings: U2OS GR-GFP nuclear translocation, laser cytometry, 2 h
# Glucocorticoid receptor (Homo sapiens), sequence (P04150 whole entry, looked up, the tested form may be a part): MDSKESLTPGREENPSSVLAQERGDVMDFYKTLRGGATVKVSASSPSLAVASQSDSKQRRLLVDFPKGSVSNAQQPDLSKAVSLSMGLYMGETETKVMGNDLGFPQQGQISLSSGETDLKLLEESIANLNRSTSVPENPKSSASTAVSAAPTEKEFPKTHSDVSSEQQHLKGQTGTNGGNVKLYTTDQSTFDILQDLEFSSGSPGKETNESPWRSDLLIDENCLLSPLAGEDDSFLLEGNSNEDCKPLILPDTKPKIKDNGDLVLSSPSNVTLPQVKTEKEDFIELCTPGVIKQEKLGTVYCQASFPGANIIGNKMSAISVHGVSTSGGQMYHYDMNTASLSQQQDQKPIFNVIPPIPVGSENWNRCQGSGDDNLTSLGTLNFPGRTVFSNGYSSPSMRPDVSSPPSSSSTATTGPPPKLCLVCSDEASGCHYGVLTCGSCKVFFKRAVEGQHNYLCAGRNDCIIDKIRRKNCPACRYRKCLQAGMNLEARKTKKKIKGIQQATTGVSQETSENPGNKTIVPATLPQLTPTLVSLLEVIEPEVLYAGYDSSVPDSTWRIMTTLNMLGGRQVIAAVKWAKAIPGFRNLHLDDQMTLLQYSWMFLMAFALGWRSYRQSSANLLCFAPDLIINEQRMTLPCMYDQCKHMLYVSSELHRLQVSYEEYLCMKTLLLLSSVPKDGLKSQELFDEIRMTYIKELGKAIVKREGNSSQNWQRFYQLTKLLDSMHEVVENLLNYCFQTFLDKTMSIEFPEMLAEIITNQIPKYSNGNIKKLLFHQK
# [7] = target: Glucocorticoid receptor (Homo sapiens) (UniProt P04150); experiment: GR-EFC Redistribution (AID 451; calls by dose curve; further: potency means the concentration at half of the fitted maximal effect); settings: CHO-K1 GR-EFC translocation, beta-gal luminescence, 2 h
# In short: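 CHO-K1 cells expressing nuclear EA and GR-ED fragments of b-gal; compounds titrated up to 46 uM final, 2 h at 37 C. GR nuclear translocation read as complemented b-gal luminescence after 1 h RT detection.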
# [8] = target: Mitogen-activated protein kinase 10 (Mus musculus) (UniProt Q61831); experiment: JNK3 AlphaScreen Assay (AID 530); settings: JNK3 lysate, c-Jun phosphorylation; series mostly up to 57.1 µM;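 further: kinase came from lysate of stimulated human HepG2 cells; signal reports phosphorylation of biotinylated GST-cJun 1-79 at Ser73 with 10 µM ATP; on the % scale 0 is the no-effect control and ±100 the full control effect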
# In short: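 qHTS format: compounds tested as titrations against IL-1beta/TNF-alpha-activated HepG2 lysate JNK3 with biotin-GST-cJun substrate and 10 uM ATP at room temperature. Loss of anti-phospho-cJun AlphaScreen signal indicates inhibition.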
# [9] = target: 3',5'-cyclic-AMP phosphodiesterase 4B (Homo sapiens) (UniProt Q07343); experiment: qHTS Assay for Inhibitors of PDE-IV (AID 607; active means well fitted activation curve with a large enough effect in the main read-out, with a control signal flat, not every such curve was filed as active; further: % of control where 0% means no effect); settings: HEK293 ACTOne CNG channel cells, membrane potential fluorescence; series mostly up to 22.9 µM
# 3',5'-cyclic-AMP phosphodiesterase 4B (Homo sapiens), sequence (Q07343 whole entry, looked up): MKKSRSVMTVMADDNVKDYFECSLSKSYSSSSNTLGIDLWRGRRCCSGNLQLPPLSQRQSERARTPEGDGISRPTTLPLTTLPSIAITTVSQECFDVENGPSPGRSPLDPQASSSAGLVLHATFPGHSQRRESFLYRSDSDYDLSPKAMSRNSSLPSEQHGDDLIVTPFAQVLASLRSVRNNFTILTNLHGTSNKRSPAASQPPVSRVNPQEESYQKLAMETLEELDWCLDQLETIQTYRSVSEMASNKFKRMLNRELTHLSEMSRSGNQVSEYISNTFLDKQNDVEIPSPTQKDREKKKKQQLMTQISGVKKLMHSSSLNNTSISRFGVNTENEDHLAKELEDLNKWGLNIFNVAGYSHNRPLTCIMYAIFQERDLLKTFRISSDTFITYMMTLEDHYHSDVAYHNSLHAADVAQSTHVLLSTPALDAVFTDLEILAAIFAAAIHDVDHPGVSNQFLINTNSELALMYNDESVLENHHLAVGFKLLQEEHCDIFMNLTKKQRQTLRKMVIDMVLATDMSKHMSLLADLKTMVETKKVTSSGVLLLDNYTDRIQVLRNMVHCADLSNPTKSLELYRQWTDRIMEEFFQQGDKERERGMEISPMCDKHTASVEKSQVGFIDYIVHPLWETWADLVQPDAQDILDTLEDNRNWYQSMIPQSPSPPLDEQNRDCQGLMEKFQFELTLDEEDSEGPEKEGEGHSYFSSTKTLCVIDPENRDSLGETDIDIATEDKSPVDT
# In short: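 Live HEK293 cells with a modified cyclic nucleotide-gated (CNG) channel report intracellular cAMP via membrane-potential dye fluorescence (ex 535/em 590 nm). Endogenous PDE-IV was targeted. Compounds were tested at up to 22.9 uM final; RO 20-1724 100 uM served as control.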
# [10] = target: Cytochrome P450 3A4 (Homo sapiens) (UniProt P08684); experiment: qHTS Assay for Inhibitors and Substrates of Cytochrome P450 3A4 (AID 884; active means well fitted curve in the direction sought with a large enough effect; an effect the other way counts as inactive or inconclusive; further: nearly all actives have a fitted effect of over 50% in size; further: potency means the concentration at half of the fitted maximal effect); settings: recombinant CYP3A4, Luciferin-PPXE luminescence; series mostly up to 57.1 µM
# Cytochrome P450 3A4 (Homo sapiens), sequence (P08684 whole entry, looked up): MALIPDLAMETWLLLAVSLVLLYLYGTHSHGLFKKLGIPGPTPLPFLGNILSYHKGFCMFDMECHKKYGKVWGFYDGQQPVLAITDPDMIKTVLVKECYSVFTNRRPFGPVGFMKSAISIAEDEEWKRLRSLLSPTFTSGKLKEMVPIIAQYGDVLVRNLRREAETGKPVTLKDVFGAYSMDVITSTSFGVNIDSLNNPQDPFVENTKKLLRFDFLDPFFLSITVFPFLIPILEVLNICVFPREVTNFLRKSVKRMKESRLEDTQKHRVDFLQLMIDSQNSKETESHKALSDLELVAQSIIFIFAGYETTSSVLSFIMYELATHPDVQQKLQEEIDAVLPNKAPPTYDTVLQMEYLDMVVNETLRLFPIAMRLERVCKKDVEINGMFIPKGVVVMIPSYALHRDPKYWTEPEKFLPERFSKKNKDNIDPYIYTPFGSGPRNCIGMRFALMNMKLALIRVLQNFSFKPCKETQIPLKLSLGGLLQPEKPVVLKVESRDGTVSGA
# In short: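 20 nM human CYP3A4 with 25 uM Luciferin-PPXE (at KM) in 200 mM KPO4, preincubated 10 min with compound; NADPH regeneration started a 60 min RT reaction. Luciferin detected by luminescence, normalized to 57 uM ketoconazole as full inhibition.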
# [11] = target: Cytochrome P450 3A4 (Homo sapiens) (UniProt P08684); experiment: qHTS Assay for Activators of Cytochrome P450 3A4 (AID 885; active means well fitted curve in the direction sought with a large enough effect; an effect the other way counts as inactive or inconclusive; further: nearly all actives have a fitted effect of over 65% in size); settings: recombinant CYP3A4, Luciferin-PPXE luminescence, 60 min; series mostly up to 57.1 µM
# In short: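 Quantitative HTS format: compounds preincubated with 20nM human CYP3A4 and Luciferin-PPXE substrate at KM, reaction started by NADPH regeneration, stopped after 60 min, luciferase luminescence read 20 min later.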
# [12] = target: Cytochrome P450 2C19 (Homo sapiens) (UniProt P33261); experiment: qHTS Assay for Inhibitors and Substrates of Cytochrome P450 2C19 (AID 899; active means well fitted curve in the direction sought with a large enough effect; an effect the other way counts as inactive or inconclusive; further: nearly all actives have a fitted effect of over 60% in size; further: potency means the concentration at half of the fitted maximal effect); settings: recombinant CYP2C19, luciferin-H EGE luminescence; series mostly up to 57.1 µM
# Cytochrome P450 2C19 (Homo sapiens), sequence (P33261 whole entry, looked up): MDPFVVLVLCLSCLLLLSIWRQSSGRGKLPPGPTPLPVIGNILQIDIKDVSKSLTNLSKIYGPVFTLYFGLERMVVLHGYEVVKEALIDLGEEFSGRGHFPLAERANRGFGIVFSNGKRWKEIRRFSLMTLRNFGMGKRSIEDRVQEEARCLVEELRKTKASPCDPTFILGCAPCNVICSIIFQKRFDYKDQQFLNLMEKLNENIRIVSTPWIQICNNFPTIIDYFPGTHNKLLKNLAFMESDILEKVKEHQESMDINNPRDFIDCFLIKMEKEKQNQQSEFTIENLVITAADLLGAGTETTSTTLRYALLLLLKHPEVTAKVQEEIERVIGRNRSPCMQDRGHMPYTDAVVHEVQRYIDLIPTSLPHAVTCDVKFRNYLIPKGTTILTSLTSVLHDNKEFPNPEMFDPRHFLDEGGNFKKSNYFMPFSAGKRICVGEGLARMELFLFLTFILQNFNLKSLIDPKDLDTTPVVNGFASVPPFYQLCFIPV
# In short: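 Luminescent read-out of luciferin formed from Luciferin-H EGE (10uM, equal to KM). Enzyme 5nM in 50mM KPO4; compound added, 10 min at 37C, then NADPH regenerating system for 60 min at 37C. Full inhibition defined by 57uM ketoconazole.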
# [13] = Confirmation and Secondary Assay for Modulators of Hemoglobin Beta Chain Splicing at IVS2 654 locus (AID 910; active means well fitted curve in the direction sought with a large enough effect; an effect the other way counts as inactive or inconclusive;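 further: HeLa cells stably carrying EGFP split by mutant beta-globin IVS2-654 intron; % of control where 0% means no effect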); settings: HeLa EGFP-654 splicing reporter, GFP fluorescence, 48 h; series mostly up to 38.3 µM
# In short: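 HeLa cells stably expressing EGFP interrupted by β-globin IVS2-654 intron, seeded overnight in Opti-MEM/2% FCS, then treated 2 days at 37 °C. Restored splicing read as total peak GFP intensity per well by laser scanning cytometry (488 nm excitation, 500–520 nm emission); 500 nM antisense PNA as control.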
# [14] = Confirmation and Secondary Assay for Modulators of Hemoglobin Beta Chain Splicing at IVS2 705 locus (AID 930; active means well fitted curve in the direction sought with a large enough effect; an effect the other way counts as inactive or inconclusive;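 further: HeLa cells stably expressing the EGFP-705 splicing reporter; GFP fluorescence per well restored by corrected splicing of the IVS2-705 intron in EGFP; % of control where 0% means no effect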); settings: HeLa EGFP-705 splicing reporter, GFP fluorescence, 48 h; series mostly up to 38.3 µM
# In short: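 Per-well GFP, captured at 1 x 8 µm resolution with 488 nm excitation, served as the read-out for HeLa EGFP-705 cells incubated 2 days with test compound versus DMSO.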
# [15] = qHTS Assay for Lipid Storage Modulators (AID 1519; calls by dose curve); settings: Drosophila S3 cells, BODIPY lipid droplet/cell ratio, laser cytometry, cells loaded with oleic acid; for activity change, negative = inhibition: at 57.5 µM (top of the series)
# In short: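 Cells seeded at 5,000 per well were treated with compounds over a concentration series and loaded with oleic acid (400 uM, as added). Lipid droplet fluorescence (488 nm excitation, 500-530 nm channel) was read by laser-scanning cytometry and normalized to 20 uM Triacsin C.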
# [16] = Primary qHTS for small molecule stabilizers of the endoplasmic reticulum resident proteome: Secreted ER Calcium Modulated Protein (SERCaMP) assay (AID 1508630; active means well fitted curve in the direction sought with a large enough effect; an effect the other way counts as inactive or inconclusive; further: on the % scale 0 is the no-effect control and ±100 the full control effect); settings: SH-SY5Y GLuc-SERCaMP (Gaussia luciferase released on ER calcium loss) secretion, thapsigargin, luminescence; series mostly up to 38.4 µM
# In short: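 GLuc-SERCaMP-expressing SH-SY5Y cells, pretreated 16 h with compound, are challenged with thapsigargin to empty ER calcium stores; after 4 h, coelenterazine is added directly to the medium and luminescence is imaged.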
# [17] = target: Ubiquitin carboxyl-terminal hydrolase 1 (Homo sapiens) (UniProt O94782); experiment: Inhibitors of USP1/UAF1: Pilot qHTS (AID 504865; active means well fitted curve in the direction sought with a large enough effect; an effect the other way counts as inactive or inconclusive;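 further: rhodamine fluorescence freed from ubiquitin-rhodamine substrate followed over time; top concentration of the series differs between compounds; on the % scale 0 is the no-effect control and ±100 the full control effect; nearly all actives have a fitted effect of over 35% in size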); settings: purified USP1/UAF1, Ub-rhodamine cleavage fluorescence; series mostly up to 54.9 µM
# Ubiquitin carboxyl-terminal hydrolase 1 (Homo sapiens), sequence (O94782 whole entry, looked up): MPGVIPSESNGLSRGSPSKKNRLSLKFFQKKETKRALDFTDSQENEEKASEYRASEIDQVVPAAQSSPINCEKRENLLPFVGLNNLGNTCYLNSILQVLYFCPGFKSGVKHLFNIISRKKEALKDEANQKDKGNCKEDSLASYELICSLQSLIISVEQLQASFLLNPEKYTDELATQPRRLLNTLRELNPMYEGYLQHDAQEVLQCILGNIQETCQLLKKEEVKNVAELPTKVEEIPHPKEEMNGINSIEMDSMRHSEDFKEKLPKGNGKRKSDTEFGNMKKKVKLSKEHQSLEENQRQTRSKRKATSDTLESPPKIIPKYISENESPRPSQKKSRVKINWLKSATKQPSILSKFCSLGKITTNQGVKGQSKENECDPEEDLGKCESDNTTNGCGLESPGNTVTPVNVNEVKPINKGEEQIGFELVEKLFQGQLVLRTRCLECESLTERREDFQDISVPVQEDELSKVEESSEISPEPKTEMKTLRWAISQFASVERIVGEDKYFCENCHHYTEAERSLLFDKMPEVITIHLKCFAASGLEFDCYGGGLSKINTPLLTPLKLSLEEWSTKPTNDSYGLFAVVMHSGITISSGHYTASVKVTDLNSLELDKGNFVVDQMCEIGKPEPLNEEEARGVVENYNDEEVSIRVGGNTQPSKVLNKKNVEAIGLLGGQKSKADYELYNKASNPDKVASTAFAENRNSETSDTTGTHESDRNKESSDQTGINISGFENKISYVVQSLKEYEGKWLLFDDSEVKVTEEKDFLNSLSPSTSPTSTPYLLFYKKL
# In short: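 Enzyme-free wells gave the negative control, while test wells held 1nM USP1/UAF1 preincubated with compound for 15 min at room temperature. Ub-Rho at 150nM final started the reaction, and fluorescence at 480/540 nm was recorded kinetically.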
# [18] = target: Cytochrome P450 2C9 (Homo sapiens) (UniProt P11712); experiment: qHTS Assay for Inhibitors and Substrates of Cytochrome P450 2C9 (AID 883; active means well fitted curve in the direction sought with a large enough effect; an effect the other way counts as inactive or inconclusive; further: on the % scale 0 is the no-effect control and ±100 the full control effect; nearly all actives have a fitted effect of over 60% in size); settings: recombinant CYP2C9, luciferin-H luminescence, 60 min; series mostly up to 57.1 µM
# Cytochrome P450 2C9 (Homo sapiens), sequence (P11712 whole entry, looked up): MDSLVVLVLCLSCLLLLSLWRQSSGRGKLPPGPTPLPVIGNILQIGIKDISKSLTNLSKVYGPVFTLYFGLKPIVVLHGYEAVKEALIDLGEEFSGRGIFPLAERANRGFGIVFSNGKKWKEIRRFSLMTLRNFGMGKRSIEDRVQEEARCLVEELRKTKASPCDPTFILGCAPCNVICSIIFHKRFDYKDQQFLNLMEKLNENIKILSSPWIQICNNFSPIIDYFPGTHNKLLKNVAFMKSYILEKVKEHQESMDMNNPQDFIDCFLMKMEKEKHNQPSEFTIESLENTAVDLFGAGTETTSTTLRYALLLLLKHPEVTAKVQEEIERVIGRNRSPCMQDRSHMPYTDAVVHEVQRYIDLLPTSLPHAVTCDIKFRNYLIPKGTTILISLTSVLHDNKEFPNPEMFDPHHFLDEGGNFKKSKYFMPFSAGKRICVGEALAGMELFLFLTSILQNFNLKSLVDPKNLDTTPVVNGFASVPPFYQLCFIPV
# In short: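 10nM CYP2C9 + 100uM Luciferin-H (=KM), 25mM KPO4; cpd 10 min 37C; NADPH regen, 60 min 37C; stop/detect with P450 Glo-Buffer 20 min; luminescence. Norm. to 57uM sulphaphenazole as full inhibition.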
# [19] = measured here: cell count channel max response
# [20] = measured here: lipid channel max response
Compound,Potency [1],"activity change, negative = inhibition [2]",Potency [3],"activity change, negative = inhibition [4]","activity, negative = inhibition [5]",Potency [6],Potency [7],outcome [8],Potency [9],Potency [10],Potency [11],Potency [12],outcome [13],outcome [14],"activity change, negative = inhibition [15]","max response [15, 19] [%]","max response [15, 20] [%]",Potency [16],Potency [17],Potency [18]
Cc1cccc(CNc2ccnc(-c3cccnc3)n2)c1,> 11.4 µM (inactive),-18.1% (inactive),0.126 µM (active),10.6% (inactive),1.1% (inactive),> 46 µM (inactive),> 46 µM (inactive),inactive,inactive,0.501 µM (active),inactive,2.51 µM (active),inactive,inactive,8.22% (inactive),-7.71,-5.64,inactive,,
Cc1nc2cnc(N3CCOCC3)nc2n(CCC#N)c1=O,> 11.4 µM (inactive),2.45% (inactive),12.6 µM (active),-9.52% (inactive),21.2% (inactive),> 9.22 µM (inactive),> 46 µM (inactive),inactive,,,,,,,5.38% (inactive),1.22,11.9,inactive,,
CN1CCN(c2cc(-c3ccc(N(C)C)cc3)ncn2)CC1,> 11.4 µM (inactive),-7.42% (inactive),2.51 µM (active),-7.21% (inactive),2.2% (inactive),> 46 µM (inactive),> 46 µM (inactive),inactive,inactive,,,,inactive,inactive,8.21% (inactive),7.68,16.4,inactive,inactive,
COCCNc1cc(-c2ccccc2C(F)(F)F)ncn1,> 11.4 µM (inactive),1.05% (inactive),15.8 µM (active),1.43% (inactive),11% (inactive),> 46 µM (inactive),> 46 µM (inactive),inactive,inactive,inactive,,7.94 µM (active),inactive,inactive,7.86% (inactive),16.6,25.3,inactive,,
O=c1c(-c2ccc(F)cc2)nc2cnc(N3CCOCC3)nc2n1C[C@H]1CCCO1,> 11.4 µM (inactive),9.7% (inactive),1.58 µM (active),1.18% (inactive),29.2% (inactive),> 9.22 µM (inactive),> 46 µM (inactive),inactive,inactive,,,inactive,,,-21.9% (inactive),16.8,-2.6,inactive,,inactive
COc1ncc2ncc(=O)n(C)c2n1,> 11.4 µM (inactive),-3.14% (inactive),12.6 µM (active),2.1% (inactive),-12.1% (inactive),> 9.22 µM (inactive),> 46 µM (inactive),inactive,inactive,,,,,,6.15% (inactive),14.9,24.1,inactive,,

# — PubChem BioAssay (NCATS)
